{
  "source": "PubChem BioAssay AID504652",
  "about": "(National Center for Advancing Translational Sciences (NCATS), 2011)",
  "note": "Hit rate of the full screen: of about 360,000 compounds, about 11,000 (3.1%) were called active. Many of the other results were omitted from the sample, so actives are more common in it than they were. Values without a mark were called inactive. Cut-off read from the data, not from the text of the source: active = activity change below about -30%; inactive = the rest. % is set by controls: 0 for no effect and ±100 for the full control effect.",
  "data": [
    {"target": "D(1A) dopamine receptor (Homo sapiens) (UniProt P21728)", "sequence (P21728 whole entry, looked up)": "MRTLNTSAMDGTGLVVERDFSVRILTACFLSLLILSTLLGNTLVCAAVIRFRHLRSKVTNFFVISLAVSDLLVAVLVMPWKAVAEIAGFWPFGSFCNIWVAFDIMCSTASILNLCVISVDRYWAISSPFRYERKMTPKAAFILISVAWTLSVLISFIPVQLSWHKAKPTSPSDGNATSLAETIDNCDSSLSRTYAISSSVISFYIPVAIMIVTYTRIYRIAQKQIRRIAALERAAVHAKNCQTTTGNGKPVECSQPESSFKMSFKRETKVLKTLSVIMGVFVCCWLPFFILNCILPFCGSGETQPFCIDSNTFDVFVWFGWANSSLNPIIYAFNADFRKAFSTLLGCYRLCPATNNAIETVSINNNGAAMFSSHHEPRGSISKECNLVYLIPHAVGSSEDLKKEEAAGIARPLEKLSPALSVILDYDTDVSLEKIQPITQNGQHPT", "experiment": "Antagonist of Human D 1 Dopamine Receptor: qHTS", "details": "HEK293 TREx D1 cells, calcium flux, dopamine EC80; at 10 µM; active compounds read low", "text": "Dopamine receptors (DARs) are involved in the etiology and/or therapy of a number of neuropsychiatric and endocrine disorders. For instance, all receptor-based antiparkinsonian drugs work via stimulating the […] DAR subtype whereas all FDA-approved antipsychotic agents are antagonists of this receptor. […] There are three different types of allosteric modulators that we are seeking, two of which will stimulate or augment receptor signaling, allosteric agonists and potentiators, while the third, allosteric antagonists, will attenuate receptor signaling. The present primary screening assay measures compound antagonism after an EC80 addition of dopamine by tracking calcium flux in a […], inducible Hek293 Trex D1 cell line. NIH Chemical Genomics Center [NCGC] NIH Molecular Libraries Probe Centers Network [MLPCN] MLPCN Grant: NS064831-01 Assay Submitter (PI): David Sibley\nFreshly passaged cells are plated in 1536 well black, clear bottom plates at a density of 4000 cells/well in 3 ul of complete media containing 1x tetracycline inducer. After an overnight incubation at 30 C in 5% CO2, cells are loaded with 2 ul of the no wash Calcium Assay Kit (ABD Bioquest) and incubated at room temperature for 30 to 90 minutes. Agonist read: A 10 cycle (1 second/cycle) baseline measurement is taken and then the FDSS online 1536 pintool delivers 23 nl of compound library (as well as dopamine controls) to the plate. The plate is measured for kinetically at 1 cycle/sec for 180 seconds. Following the 180 second read, 1 ul of an EC80 (negative modulation assay) is delivered by an onboard pipette head. Measurements are taken kinetically for an additional 180 seconds.", "values": [
      {"smiles": "O=C(CCNS(=O)(=O)c1ccccc1)Nc1ccc(Cl)cc1C(=O)c1ccccc1", "activity change, negative = inhibition": "-6.99%"},
      {"smiles": "COC(=O)C1=C(c2ccc(Cl)c(C(F)(F)F)c2)C[C@@H]2CC[C@H]1N2C(=O)NC(C)C", "activity change, negative = inhibition": "-3.99%"},
      {"smiles": "CCOP(=O)(OCC)C(NC(=O)NC)C(N)=O", "note": "(stereo not given)", "activity change, negative = inhibition": "4.22%"},
      {"smiles": "CN1CCN(C(=S)SCC(=O)Nc2ccc(Cl)cc2C(=O)c2ccccc2)CC1", "activity change, negative = inhibition": "-39.4% (active)"},
      {"smiles": "O=C(COC(=O)c1ccccc1)Nc1ccc(Cl)cc1C(=O)c1ccccc1", "activity change, negative = inhibition": "-31.5% (active)"},
      {"smiles": "Cn1c(O)c(C=Nc2ccc3c(c2)CCC3)c(=O)n(C)c1=O", "activity change, negative = inhibition": "-5.53%"},
      {"smiles": "CC(=NC1CCN(Cc2ccccc2)CC1)c1c(O)n(C)c(=O)n(C)c1=O", "activity change, negative = inhibition": "-0.272%"},
      {"smiles": "Cc1cc(OCc2cc(C(=O)O)oc2C)c2c3c(c(=O)oc2c1)CCCC3", "activity change, negative = inhibition": "63%"},
      {"smiles": "COC(=O)C1=C(c2ccc(C(C)=O)cc2)C[C@@H]2CC[C@H]1N2C(=O)NCCNC(C)=O", "activity change, negative = inhibition": "24%"},
      {"smiles": "CC(Cc1ccccc1)NCCC(c1ccccc1)c1ccccc1", "note": "(stereo not given)", "activity change, negative = inhibition": "15.9%"},
      {"smiles": "COC(=O)C1=C(c2cccc(OCc3ccccc3)c2)C[C@@H]2CC[C@H]1N2C(=O)NCc1ccc(Br)cc1", "activity change, negative = inhibition": "-2.72%"},
      {"smiles": "CSc1nc2ccc(C)cc2c(=O)n1-c1cccnc1", "activity change, negative = inhibition": "7.08%"},
      {"smiles": "CCOCCc1c(O)[nH]c(=S)[nH]c1=O", "activity change, negative = inhibition": "-33.1% (active)"},
      {"smiles": "CC(C)c1c(CN(C)C(C)Cc2ccccc2)n(C)n(-c2ccccc2)c1=O", "note": "(stereo not given)", "activity change, negative = inhibition": "-2.93%"},
      {"smiles": "COc1ccc(-c2nc(CS(=O)CC(=O)N3CCC4(CC3)OCCO4)c(C)o2)cc1", "note": "(stereo not given)", "activity change, negative = inhibition": "-3.25%"},
      {"smiles": "COC(=O)C1=C(c2ccc(F)cc2OCc2ccccc2)C[C@@H]2CC[C@H]1N2C(=O)NCc1ccc(Cl)cc1", "activity change, negative = inhibition": "12.1%"},
      {"smiles": "O=C(CCCn1c(=O)[nH]c2cc(Cl)ccc2c1=O)N1CCC2(CC1)OCCO2", "activity change, negative = inhibition": "-7.09%"},
      {"smiles": "CC1=CC(=Cc2sc3ccccc3[n+]2C)C=C(C)O1", "activity change, negative = inhibition": "-35.2% (active)"},
      {"smiles": "Cc1cc(C(=O)OCC(=O)Nc2c(F)cccc2F)c(C)n1C1CC1", "activity change, negative = inhibition": "2.31%"},
      {"smiles": "O=C(NC(=S)N1C[C@H]2C[C@H](C1)c1cccc(=O)n1C2)c1ccc(F)cc1", "activity change, negative = inhibition": "-0.512%"},
      {"smiles": "CN(C)CC1CCCCC1=O", "note": "(stereo not given)", "activity change, negative = inhibition": "9.1%"},
      {"smiles": "CN1CCc2cc3c(cc2[C@H]1[C@@H]1OC(=O)c2c1ccc1c2OCO1)OCO3", "activity change, negative = inhibition": "-19.5%"},
      {"smiles": "CNC(=O)N(C)c1nnc(C(C)(C)C)s1", "activity change, negative = inhibition": "9.77%"},
      {"smiles": "C/C(CCc1c[nH]c2ccccc12)=N\\O", "activity change, negative = inhibition": "1.61%"},
      {"smiles": "CC(C)c1ccc(OCC(=O)N2CCN(C)CC2)c(Br)c1", "activity change, negative = inhibition": "-34.7% (active)"},
      {"smiles": "Cc1cccc(-n2c(O)c(/C=N/N3CCOCC3)c(=O)[nH]c2=S)c1", "activity change, negative = inhibition": "-42.1% (active)"},
      {"smiles": "CN1CCN(C(=O)COc2ccc(C(C)(C)C)cc2Br)CC1", "activity change, negative = inhibition": "-15.7%"},
      {"smiles": "CC(C)n1c(=O)c(C=Nc2ccc(Br)cc2)c(O)n(Cc2ccco2)c1=O", "activity change, negative = inhibition": "14%"},
      {"smiles": "COc1ccc(CNCCc2c[nH]c3ccccc23)cc1OC", "activity change, negative = inhibition": "-8.11%"},
      {"smiles": "Cn1cc(/C=C/c2nc3ccccc3c(=O)n2-c2ccccc2)c2ccccc21", "activity change, negative = inhibition": "11%"},
      {"smiles": "C=CCn1c(O)c(/C=N/N2CCOCC2)c(=O)[nH]c1=S", "activity change, negative = inhibition": "6.62%"},
      {"smiles": "O=C(CCN1CCCCC1)NCC(=O)Nc1ccc(Br)cc1C(=O)c1ccccc1", "activity change, negative = inhibition": "-20.3%"},
      {"smiles": "COC(=O)C1=C(c2ccc(F)cc2F)C[C@@H]2CC[C@H]1N2C(=O)NC1CC1", "activity change, negative = inhibition": "25.8%"},
      {"smiles": "COc1ccc(C2NCc3ccc4c(c3-n3cccc32)OCO4)cc1OC", "note": "(stereo not given)", "activity change, negative = inhibition": "-8.31%"},
      {"smiles": "OC(Cn1c2ccccc2c2ccccc21)C[n+]1ccccc1", "note": "(stereo not given)", "activity change, negative = inhibition": "13.9%"},
      {"smiles": "COc1ccccc1N=C1SCCCN1C", "activity change, negative = inhibition": "-10.1%"},
      {"smiles": "CC(C)c1ccc(-n2c(O)c(/C=N/N3CCOCC3)c(=O)[nH]c2=S)cc1", "activity change, negative = inhibition": "21.3%"},
      {"smiles": "Cn1cc(C(=O)OCC(=O)N2CCCC2)c2ccccc21", "activity change, negative = inhibition": "-0.659%"},
      {"smiles": "CC(C)CN1CCN(Cc2ccccc2C(F)(F)F)CC1CCO", "note": "(stereo not given)", "activity change, negative = inhibition": "0.591%"},
      {"smiles": "CC(C)Oc1cccc(C(=O)C2CCCN(C3CCOCC3)C2)c1", "note": "(stereo not given)", "activity change, negative = inhibition": "-26.6%"},
      {"smiles": "O=C(CN1CCCCC1)Nc1ccc(Br)cc1C(=O)c1ccccc1Cl", "activity change, negative = inhibition": "-26.5%"},
      {"smiles": "CN(c1ccccc1)c1ccc([N+](=O)[O-])c2nonc12", "activity change, negative = inhibition": "0.138%"},
      {"smiles": "Cc1ccccc1NC(=O)COC(=O)c1cc(C)n(C2CC2)c1C", "activity change, negative = inhibition": "2.42%"},
      {"smiles": "Cn1c(O)c(C(=Nc2ccc(F)cc2)c2ccccc2)c(=O)n(C)c1=O", "activity change, negative = inhibition": "-33.5% (active)"},
      {"smiles": "C[C@]12CC[C@H](O)C[C@H]1CC[C@@H]1C2CC[C@]2(C)[C@@H](C3=CC(=O)OC3)[C@@H](O)C[C@]12O", "note": "(stereo not given in full)", "activity change, negative = inhibition": "-17.2%"},
      {"smiles": "Cc1ccc(-n2c(/C=C/c3cccc(C(F)(F)F)c3)nc3ccccc3c2=O)cc1", "activity change, negative = inhibition": "11.5%"},
      {"smiles": "CC(C)(C)[C@]1(O)C[C@@H]2OC(=O)C[C@@]23C(=O)O[C@@H]2OC(=O)[C@H](O)[C@]213", "activity change, negative = inhibition": "0.221%"},
      {"smiles": "Cc1ccc(Cn2c(C)c3cnn(CC(=O)N4CCC5(CC4)OCCO5)c(=O)c3c2C)cc1", "activity change, negative = inhibition": "-49.4% (active)"},
      {"smiles": "CC(C)c1ccc(OCC(=O)N2CCCN(C)CC2)cc1", "activity change, negative = inhibition": "-12.3%"},
      {"smiles": "COc1ccccc1N=Nc1c(O)[nH]c(=S)[nH]c1=O", "activity change, negative = inhibition": "-9.34%"},
      {"smiles": "COC(=O)C1=C(c2cccc(OCc3ccccc3)c2)C[C@@H]2CC[C@H]1N2C(=O)NNCc1ccccc1", "activity change, negative = inhibition": "-14.3%"},
      {"smiles": "COc1c(O)ccc2c1-c1c3c(cc4c1C(C2)N(C)CC4)OCO3", "note": "(stereo not given)", "activity change, negative = inhibition": "-68% (active)"},
      {"smiles": "O=C(Nc1ccc(Cl)cc1C(=O)c1ccccc1)c1cc(Cl)cc(Cl)c1", "activity change, negative = inhibition": "23.8%"},
      {"smiles": "Cc1ccc(C(C)C)c(OCC(=O)N2CCN(CC(=O)N3CCOCC3)CC2)c1", "activity change, negative = inhibition": "1.15%"},
      {"smiles": "NCC(O)c1ccc(O)cc1", "note": "(stereo not given)", "activity change, negative = inhibition": "-66.9% (active)"},
      {"smiles": "O=c1[nH]c(=S)n(C2CC2)c(O)c1/C=N/N1CCOCC1", "activity change, negative = inhibition": "-3.33%"},
      {"smiles": "CCN1CCN(c2ccc([N+](=O)[O-])cc2C#N)CC1", "activity change, negative = inhibition": "1.99%"},
      {"smiles": "COC(=O)C1=C(c2ccc(F)cc2OCc2ccccc2)C[C@@H]2CC[C@H]1N2C(=O)NCc1ccc(C(C)(C)C)cc1", "activity change, negative = inhibition": "-11.5%"},
      {"smiles": "Cc1ccc(-c2cc(C(=O)N3CCC4(CC3)OCCO4)no2)cc1", "activity change, negative = inhibition": "-7.04%"},
      {"smiles": "COC(=O)C1=C(c2ccccc2OCc2ccccc2)C[C@@H]2CC[C@H]1N2C(=O)NCc1ccc(OC)cc1", "activity change, negative = inhibition": "-30.4% (active)"},
      {"smiles": "CCN1C(=O)C(=Cc2c(C)n(CC(=O)NCC3CCCO3)c3ccccc23)C(=O)N(CC)C1=S", "note": "(stereo not given)", "activity change, negative = inhibition": "-0.95%"},
      {"smiles": "NCCc1ccc(S(=O)(=O)F)cc1", "activity change, negative = inhibition": "-35.8% (active)"},
      {"smiles": "COC(=O)C1=C(c2ccc3ccccc3c2)C[C@@H]2CC[C@H]1N2C(=O)NCCO", "activity change, negative = inhibition": "-40.5% (active)"},
      {"smiles": "CCc1ccc(OCC(=O)N2CCN(CC(=O)Nc3ccccc3Cl)CC2)cc1", "activity change, negative = inhibition": "-5.54%"},
      {"smiles": "CNC(=O)O/N=C(\\N)Cc1csc2ccccc12", "activity change, negative = inhibition": "-21.2%"},
      {"smiles": "CCc1nc2ccccc2c(=O)n1-c1cccc(OC)c1", "activity change, negative = inhibition": "2.19%"},
      {"smiles": "COC(=O)C1=C(c2ccc(-c3ccccc3)c(F)c2)C[C@@H]2CC[C@H]1N2C(=O)NCc1ccc(F)cc1", "activity change, negative = inhibition": "-0.711%"},
      {"smiles": "Cc1nn(-c2ccccc2)c(C)c1NC(=O)COC(=O)Cc1ccccc1", "activity change, negative = inhibition": "-0.424%"},
      {"smiles": "c1cncc(CNCCc2c[nH]c3ccccc23)c1", "activity change, negative = inhibition": "-33.9% (active)"},
      {"smiles": "Cc1ccc(NC(=O)N(Cc2ccc3c(c2)OCO3)C2CCN(Cc3ccccc3)CC2)cc1F", "activity change, negative = inhibition": "2.05%"}
    ]}
  ]
}
